According to PubChem BioAssay AID504832 (National Center for Advancing Translational Sciences (NCATS), 2011):
About 18,000 (5.8%) of roughly 310,000 compounds were called active. Inconclusive results (about 22%) are left out. Calls follow the shape of the dose curve; as a rule, active = well fitted inhibition curve with a large enough effect; inconclusive = small, poorly fitted or top-dose-only effect, or another doubt; inactive = no such curve, though single readings can be large or run the other way. Many of the other results were omitted from the sample, so actives are more common in it than they were.

Test: Primary qHTS for delayed death inhibitors of the malarial parasite plastid, 48 hour incubation
Settings: P. falciparum luciferase growth in erythrocytes; series mostly up to 28.7 µM; activity change, negative = inhibition: at the top concentration
Summary of the method: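 In quantitative HTS format, infected erythrocytes bearing luciferase-reporter parasites were treated for a single generation at 37 C. Luminescence after adding detection reagent served as the growth measure.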
% is scaled to controls: 0 for no effect and ±100 for the full control effect; potency is read from the fitted curve at half-maximal effect.

SMILES	activity change, negative = inhibition	Potency
Cc1nnc(NC(=O)c2ccc3nccnc3c2)s1	43% (inactive)	–
COc1ccccc1C(=O)NC(CCSC)C(=O)N1CCN(C(C)=O)CC1 (stereo unspecified)	0% (inactive)	–
CC(=O)Nc1ccc(NC(=O)C(C)OC(=O)C2CC(=O)N(CCc3ccccc3)C2)cc1 (stereo unspecified)	-8.33% (inactive)	–
Cc1ccc2c(c1)C1CN(C)CCC1N2S(=O)(=O)c1ccc(Oc2ccc([N+](=O)[O-])cc2)cc1 (stereo unspecified)	–	8.28 µM (active)
O=C(Nc1c2c(nc3ccccc13)CCCC2)c1ccccc1Br	2.38% (inactive)	–
N#CC1(NC(=O)COC(=O)Cc2n[nH]c(=O)c3ccccc23)CCCCC1	23.3% (inactive)	–
O=c1onc(-c2c(F)cccc2F)n1-c1ccccc1Cl	4.36% [at 0.00184 µM] (inactive)	–
CCc1cc2c(=O)c(-c3ccc(F)cc3)c(C(F)(F)F)oc2cc1OCC(=O)O	-22.9% (inactive)	–
COC(=O)c1cc(CNC(=O)CC(C)c2ccccc2)ccc1OC (stereo unspecified)	6.94% (inactive)	–
COc1cc(SC#N)ccc1N=Cc1c(C)[nH]n(-c2ccc(C)cc2)c1=O	–	13.1 µM (active)
Cc1ccc(C(=O)N(CC(=O)NC2CCCC2)c2ccc(F)cc2)s1	-0.117% (inactive)	–
NC(=O)c1cc(S(=O)(=O)NCCCc2ccco2)cs1	-26.8% (inactive)	–
COc1ccc(C(=O)OCC(=O)NCCCc2ccccc2)cc1OC	7.29% (inactive)	–
C=CCNC(=O)COc1coc(CN2CCN(Cc3ccccc3)CC2)cc1=O	10.4% (inactive)	–
O=C1CSc2ccc(S(=O)(=O)NCc3ccccc3)cc2N1	18.8% (inactive)	–
COc1ccc(CN2CCN(C(=O)CCC(=O)Nc3nnc(C(C)C)s3)CC2)cc1F	-1.74% (inactive)	–
COc1ccc(OC)c(-c2csc(-c3cccs3)n2)c1	21.4% (inactive)	–
Cc1cc(C(=O)CCC(=O)NNC(=O)c2ccccc2O)c(C)s1	0% (inactive)	–
N#Cc1cccc(OC(=O)c2ccc3c(=O)n4c(nc3c2)CCC4)c1	6.32% (inactive)	–
CCc1cccc(CC)c1NC(=O)COc1ccccc1C(=O)c1cc(C#N)c(=O)n(C2CCCCC2)c1	–	5.86 µM (active)
S=C(c1ccccc1)N1CCCC1	6.41% (inactive)	–
CCOC(=O)C1CN(S(=O)(=O)c2ccc(OC)cc2)c2cc(Cl)ccc2O1 (stereo unspecified)	-15.5% [at 0.00184 µM] (inactive)	–
O=C(NNS(=O)(=O)c1ccc(F)cc1)C1CCCCC1	9.65% (inactive)	–
Cc1nnc2n1N=C(c1ccccc1)CS2	1.87% [at 0.00184 µM] (inactive)	–
COc1ccc(CN2CCCC(N3CCc4ccccc4C3)C2)c(O)c1 (stereo unspecified)	–	1.65 µM (active)
CSCCC(NC(=O)c1ccccc1)C(=O)N1CCN(Cc2ccc(Cl)cc2)CC1 (stereo unspecified)	–	2.94 µM (active)

SMILES	activity change, negative = inhibition	Potency
CCOc1ccc(-c2nnc3ccc(SC)nn23)cc1	19.5% (inactive)	–
Cc1cc(=O)oc2c1ccc1ccccc12	-0.434% (inactive)	–
COc1ccc(NC(=O)CN(C)C(=O)c2ccc(NC3CC3)c([N+](=O)[O-])c2)cc1	-29.9% (inactive)	–
COc1ccc(NC(=O)CCC(=O)N2CCN(S(=O)(=O)c3ccc(C)cc3)CC2)c(OC)c1	-9.09% (inactive)	–
O=C(NCCN1CCN(Cc2ccccc2)CC1)c1cc2c(=O)[nH]c3ccccc3c2s1	–	10.4 µM (active)
Cc1ccc(CNC(=O)c2cc(-c3ccccc3C)n(CC3CC(c4cccc([N+](=O)[O-])c4)=NO3)n2)cc1 (stereo unspecified)	–	5.22 µM (active)
Cc1c(Cc2ccccc2)c(=O)oc2cc(OCC(N)=O)ccc12	–	4.15 µM (active)
O=S(=O)(Nc1cccc(-n2cnnn2)c1)c1cnc(Cl)c(Cl)c1	-12.1% (inactive)	–
Cc1ccccc1C(=O)Nc1ccccc1NC(=O)c1ccccc1C	1.11% [at 0.00184 µM] (inactive)	–
CCOCCCNC(=O)C1(O)c2cc(Br)ccc2NC(=O)N1c1ccc(C)c(C)c1 (stereo unspecified)	-7.48% [at 0.00184 µM] (inactive)	–
CCc1nc(Nc2ccc(NC(C)=O)cc2)c2oc3ccccc3c2n1	-3.92% (inactive)	–
COc1cc(NC(=O)c2ccc(-c3csc(C)n3)cc2)c(OC)cc1Cl	0% (inactive)	–
c1ccc2c(c1)CCc1snnc1-2	23.2% (inactive)	–
Cc1cc(F)ccc1S(=O)(=O)Nc1ccc(C(=O)N(C)Cc2ccco2)cc1	-12.8% (inactive)	–
COc1ccc(-c2nn(-c3ccccc3)cc2C(=O)Nc2nccs2)cc1OC	–	13.1 µM (active)
O=S(=O)(O)c1nc2ccccc2n1Cc1ccc(Cl)cc1Cl	11.4% (inactive)	–
Cc1cccc(/C=N/NC(=O)CNc2cccc3ccccc23)n1	26.1% (inactive)	–
COc1ccc(NS(=O)(=O)c2ccc(NC(C)=O)cc2)cc1OC	-1.61% (inactive)	–
CCN(CC)c1ccc(C2C3CCCCC3(O)CCN2CC(=O)Nc2ccccc2)cc1 (stereo unspecified)	0% (inactive)	–
O=C(Nn1cnnc1)c1cc(Cl)ccc1Cl	2.15% (inactive)	–
COc1c(C)c2c(c(O)c1C/C=C(\C)CCC(=O)O)C(=O)OC2	–	2.56 µM (active)
C/C(=N\N=C(N)N)c1ccc(Cl)cc1	–	6.57 µM (active)
CCOc1ccc(NC(=S)N2CCC(N(C)CC3CCCO3)CC2)cc1 (stereo unspecified)	15% (inactive)	–
COc1cccc(NC(=O)C(=O)c2cn(CC(=O)N3CCOCC3)c3ccccc23)c1	63.7% (inactive)	–
Cc1cc(C(C)(C)C)cc(S(=O)(=O)Nc2ccc(C(=O)O)cc2)c1C	-2.76% (inactive)	–
Cc1ccc(CSCC2Nc3ccc(C(=O)N4CCN(c5ccc(F)cc5)CC4)cc3NC2=O)cc1 (stereo unspecified)	1.58% (inactive)	–

SMILES	activity change, negative = inhibition	Potency
Oc1ccc(N=Nc2nccs2)c(O)c1	–	9.28 µM (active)
COc1ccc(NC(=S)NCC2CCN(c3ccc(OC)cc3)C2)cc1 (stereo unspecified)	–	11.7 µM (active)
COc1cc(CN2CCCC(C(=O)c3ccc(SC)cc3)C2)cc(Cl)c1O (stereo unspecified)	–	11.7 µM (active)
COc1ccccc1CNC(=O)c1ccc(CS(=O)(=O)c2ccccc2)o1	-13.2% (inactive)	–
CN(CC(=O)Nc1cccc(F)c1)CC(=O)Nc1cccc([N+](=O)[O-])c1	-21.3% (inactive)	–
CCOC(=O)c1sc2nc(CSc3ccccc3)[nH]c(=O)c2c1C	33.8% (inactive)	–
C=CCOc1cccc(CNCc2cccnc2)c1	8.42% (inactive)	–
CC(=O)c1ccccc1NC(=O)C1CC(=O)N(c2ccc3c(c2)OCCO3)C1 (stereo unspecified)	-4.46% (inactive)	–
Cc1cccc(C)c1OCCN1CCOCC1	12.2% (inactive)	–
COc1ccccc1N(C)S(=O)(=O)c1ccc(Cl)c(C(=O)Nc2ccncc2)c1	–	8.28 µM (active)
COc1cc(CN2CCCN(C)CC2)c([N+](=O)[O-])cc1OC	45% (inactive)	–
COc1cccc(C(=O)Nc2c3c(nn2-c2cccc(C)c2C)CS(=O)(=O)C3)c1OC	–	10.4 µM (active)
COc1cccc(-c2ccc(SCC(=O)N3CCN(c4ccccc4)CC3)nn2)c1	-4.56% (inactive)	–
CC1CN(C(=S)Nc2ccc(Br)cc2Cl)CC(C)O1 (stereo unspecified)	9.95% (inactive)	–
Cc1ccc2nc(Nc3ccccc3O)nc(-c3ccccc3)c2c1	–	13.1 µM (active)
CN1C/C(=C/c2cccs2)C(=O)/C(=C\c2cccs2)C1	-48.2% (inactive)	–
Cc1ccc(Cn2c(SCC(=O)N/N=C/c3ccccc3OCC(=O)O)nc3ccccc32)cc1	7.08% (inactive)	–
CCc1ccc(NC(=O)N2CCc3ccccc3C2)cc1	13.6% (inactive)	–
Cc1c(O)c(C)c2c(c1O)C(=O)C[C@@H](c1ccccc1)O2	–	13.1 µM (active)
C/C(=N\NC(=O)Cc1ccc(F)cc1)c1ccc(F)cc1	7.34% (inactive)	–
COc1cccc(-c2ccc3c(c2)S(=O)(=O)c2cccc(C(=O)O)c2C3=O)c1OC	22.2% (inactive)	–
Cc1nc2ccccc2c(=O)n1Cc1ccc([N+](=O)[O-])cc1	6.4% (inactive)	–
CCc1nc2nc(C)c(NS(=O)(=O)c3ccc4c(c3)CCCC4)c(=O)n2[nH]1	8.15% (inactive)	–
COc1ccc(NC(=O)C2CCN(S(=O)(=O)c3ccc4[nH]c(=O)oc4c3)CC2)c(OC)c1	-16.8% (inactive)	–
COc1ccc(-c2c(-c3ccc(OC)cc3O)nc(C)nc2C(F)(F)F)cc1	–	7.38 µM (active)
CCOc1ccc(CN2CCN(CCCc3ccccc3)C(CCO)C2)cc1 (stereo unspecified)	-7.9% (inactive)	–

SMILES	activity change, negative = inhibition	Potency
CCOC(=O)c1c(S(=O)(=O)Nc2cccc(Cl)c2)c(C)n(C)c1C	-8.53% (inactive)	–
CC(C)(C)OC(=O)NC(Cc1ccccc1)C(=O)NC(CSC1CCCCO1)C(=O)NN (stereo unspecified)	29.4% (inactive)	–
COc1cc(NC(=O)c2cccnc2SC)cc(OC)c1	-7.95% (inactive)	–
Cc1[nH]c2ccccc2c1C(=O)COC(=O)C(C)C	7% (inactive)	–
Cc1cc(NC(=O)CCC(=O)N(CC(=O)NC2CCCC2)c2ccc(F)cc2)no1	-1.77% (inactive)	–
Cc1ccc(S(=O)(=O)N(CC(O)CN2CCCCC2)c2cccc([N+](=O)[O-])c2)cc1 (stereo unspecified)	3.97% (inactive)	–
O=C(CSc1nc2nccnc2c(=O)n1Cc1cccs1)Nc1ccccc1F	–	10.4 µM (active)
CCC(=C/c1sc2ccc3ccccc3c2[n+]1C)/C=C1\Sc2ccc3ccccc3c2N1C	–	0.928 µM (active)
Cc1cc(C(=O)Nc2nnc(C3CC3)s2)c(C)s1	234% (inactive)	–
N#CC1(NC(=O)COC(=O)CCN=C2NS(=O)(=O)c3ccccc32)CCCCC1	0.444% (inactive)	–
CC(=O)c1ccc(NC(=O)CCNS(=O)(=O)c2cc(Br)cnc2N)cc1	5.08% (inactive)	–
CC(=O)N1CC(=O)N(CC(=O)Nc2ccc(Br)cc2)C1=S	12.7% (inactive)	–
CCOc1ccc(S(=O)(=O)NCCC(=O)N2CCCCCCC2)cc1	9.99% (inactive)	–
O=C(O)c1cc([N+](=O)[O-])c(Nc2cccc3ccccc23)c([N+](=O)[O-])c1	27.2% (inactive)	–
COc1cccc(CNC(=O)C2CCCN(S(=O)(=O)N3CC(C)CC(C)C3)C2)c1 (stereo unspecified)	-1.35% (inactive)	–
CC(=O)c1c(C)[nH]c(C(=O)COC(=O)CCOc2ccc(C)cc2)c1C	-21.9% (inactive)	–
Nc1nc(SCC(=O)Nc2ccc(Cl)cc2C(F)(F)F)n[nH]1	10.1% (inactive)	–
CCN(CC)c1ccc2oc(=O)c(C)nc2c1	–	1.47 µM (active)
Cc1ccccc1Nc1nnc(C)c(=O)[nH]1	2.34% (inactive)	–
Cn1cc(CNC(=O)c2ccc(OC3CCN(Cc4ccccn4)CC3)cc2)cn1	-19.4% (inactive)	–
CCOC(=O)CSc1nc2c(c(=O)n(Cc3ccccc3Cl)c(=O)n2C)n1C	-9.46% (inactive)	–
COc1ccc(/C=N/Nc2nc(-c3ccc(C)cc3)c(C#N)c(=O)[nH]2)cc1	-6.4% (inactive)	–
CC1(NC(=O)CCS(=O)(=O)c2ccc(Cl)cc2)CCS(=O)(=O)C1 (stereo unspecified)	4.95% (inactive)	–
